Data on 39 compounds can be found in PubChem BioAssay (NCATS).

Several values for one entry are separate records, joined by “and”; a condition that tells them apart may be missing. Identical values can stand only once. Inconclusive results are not listed. Unmarked numbers belong to inactive results. Activity calls are given as the source filed them. Calls follow the shape of the dose curve; as a rule, active = well fitted activation curve with a large enough effect; inconclusive = small, poorly fitted or top-dose-only effect; inactive = no such curve, though single readings can be large or run the other way.
Potency is read from the fitted curve at half-maximal effect.

Sequence of Cellular tumor antigen p53 (Homo sapiens) (P04637 whole entry, looked up): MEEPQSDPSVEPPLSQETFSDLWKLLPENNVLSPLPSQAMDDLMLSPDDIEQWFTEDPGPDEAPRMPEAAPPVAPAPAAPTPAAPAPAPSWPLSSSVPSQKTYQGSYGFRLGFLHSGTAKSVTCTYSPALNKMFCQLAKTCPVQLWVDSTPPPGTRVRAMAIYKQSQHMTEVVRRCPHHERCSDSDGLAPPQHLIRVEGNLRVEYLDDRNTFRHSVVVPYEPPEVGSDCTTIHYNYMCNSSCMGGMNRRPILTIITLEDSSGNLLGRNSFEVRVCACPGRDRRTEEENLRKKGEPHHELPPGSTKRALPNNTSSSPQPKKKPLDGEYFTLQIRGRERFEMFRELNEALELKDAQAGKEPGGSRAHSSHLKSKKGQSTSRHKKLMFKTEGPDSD

This test has as its target Cellular tumor antigen p53 (Homo sapiens) (UniProt P04637). Description: Primary qHTS for small molecule compounds that upregulate eGFP-tagged delta133p53alpha (in N-terminal) cells. (AID 2060322). Also: nearly all actives have a fitted effect of over 75% in size.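 As to activation: series mostly up to about 56 µM; 0% = DMSO vehicle and 100% = reference activator.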 The note with it: NCI-H358 eGFP-delta133p53alpha fluorescence, 24 h; activation: active compounds read high. In a few lines:
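NCI-H358 cells pre-induced 24 h with 10 ng/ml doxycycline to express N-terminal eGFP-delta133p53alpha, then dosed 24 h at 37C without doxycycline; fixed, Hoechst-stained, GFP intensity by laser scanning cytometry, normalized to DMSO (0%) and 57.5 uM 5-azacytidine (100%).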
As for `COc1cc(CC(C)N)c(OC)cc1Br` (centres undefined), the activation was 43.5%.

Regarding `CCOC(=O)C1(c2ccccc2)CCN(CCC(C#N)(c2ccccc2)c2ccccc2)CC1`, the activation is -1.69%. Consider `C=C[C@@H]1CN2CCC1C[C@@H]2[C@@H](O)c1ccnc2ccccc12` (some centres undefined), for which the activation is -22.8%. Still for that read-out and setting: for `O=C1c2ccccc2C(=O)c2ccccc21` the value was 0%; for `COC[C@H]1OC(=O)c2coc3c2[C@@]1(C)C1=C(C3=O)[C@@H]2CC[C@H](O)[C@@]2(C)C[C@@H]1OC(C)=O`, 13.2%. On the same count and under the same terms, to `C[C@H]1CNCCc2ccc(Cl)cc21` belongs -8.37%. For `CC(C)(C)CC(C)(C)c1ccc(O)cc1`, the Potency is 28.2 µM (active) and 30.9 µM (active). As to `Clc1ccc(CCC(Cn2ccnc2)Sc2c(Cl)cccc2Cl)cc1` (centres undefined), the activation is 18.6% and -21.6%.

In the case of `O=C1OC(CCN2CCCCC2)OC1(c1ccccc1)c1ccccc1` (centres undefined), the activation is -20.9%. On to `CCC(C)C(C)(COC(N)=O)COC(N)=O` (centres undefined), for which the activation is 8.37%. In the case of `O=C(O)CCCc1ccc(N(CCCl)CCCl)cc1`, the activation was 7.53% and 20.9%. Same read-out and setting: to `COc1ccc(CN2CCNCC2)c(OC)c1OC` belongs -13%; to `C[C@@H]1CC2=CC(=O)CC[C@@H]2[C@H]2CC[C@@]3(C)[C@@H](CC[C@]3(C)O)[C@@H]21`, -3.35%.

On to `COP(=S)(OC)Oc1ccc(Sc2ccc(OP(=S)(OC)OC)cc2)cc1`, for which the activation is -14.2%.

In the case of `CC(=CCCC1=CCC(C2=CC(=O)OC2O)OC1O)CCC1=C(C)CCCC1(C)C` (centres undefined), the activation was 16.4%. On the same count and under the same terms, for `Cc1ccc(Cl)c(O)c1` the value was 5.08%; for `CC(CC(C(N)=O)(c1ccccc1)c1ccccc1)N(C)C` (centres undefined), -9.6%. In the case of `Oc1cc(Cl)ccc1Oc1ccc(Cl)cc1Cl`, the Potency is 51.4 µM (active). Regarding `C[C@@H]1CC[C@H]2[C@@H](C)C(=O)O[C@@H]3O[C@@]4(C)CC[C@H]1[C@]32OO4`, the activation is 5.37%.

As for `CCNc1nc(Cl)nc(NCC)n1`, the activation was 8.37%.

For the compound `Oc1ccc(Cl)cc1`, the activation is -7.34%.

On to `CCCN(CCC)C(=O)Cc1c(-c2ccc(Cl)cc2)nc2ccc(Cl)cn12`, for which the activation was 29.3%. On the same count and under the same terms, for `CCC(C(N)=O)N1CCCC1=O` (centres undefined) the value was -3.35%; for `CC(=O)Nc1cc([As](=O)(O)O)ccc1O`, -10.9%; for `CC(C)(O)C(Cl)(Cl)Cl`, -9.6%. As to `CCN(CCO)CCn1c(Cc2ccccc2)nc2c1c(=O)n(C)c(=O)n2C`, the activation is 16.7%. On the same count and under the same terms, to `OC(c1ccccc1)(c1ccccc1)C1CCNCC1` belongs -13.4%; to `C[C@]12CC[C@H]3[C@@H](CCC4=CC(=O)CC[C@@]43C)[C@@H]1CC[C@@H]2C(=O)O`, 1.69%; to `O=C1NCN(c2ccccc2)C12CCN(CCCOc1ccc(F)cc1)CC2`, 0.837%. For the compound `O=C1OC(c2ccc(O)c(S(=O)(=O)O)c2)(c2ccc(O)c(S(=O)(=O)O)c2)c2c(Br)c(Br)c(Br)c(Br)c21`, the activation was 25.4%.

`O=C(CCCN1CCC(n2c(=O)[nH]c3ccccc32)CC1)c1ccc(F)cc1`: the activation was -4.18%. On the same count and under the same terms, to `CCOC(C(=O)OCCN(C)C)(c1ccccc1)c1ccccc1` belongs -3.95%; to `CCCCCCCCCC(=O)O[C@H]1CC[C@H]2[C@@H]3CCC4=CC(=O)CC[C@@H]4[C@H]3CC[C@]12C`, 2.82%; to `ClCc1cccc(Cl)c1`, 5.02%. As to `CCOP(=S)(OCC)O/N=C(\C#N)c1ccccc1`, the activation is -18.6%. The same measure, in the same setting: to `CC[N+]1(CC)CCC(OC(=O)C(O)(c2ccccc2)c2ccccc2)C1` (centres undefined) belongs -15.3%; to `Nc1nc(N)nc(NC2CC2)n1`, 5.02%. For `Clc1ccccc1N1CCNCC1`, the activation is 28.8%.

On to `C[C@@H]1CC[C@@]2(OC1)O[C@H]1C[C@H]3[C@@H]4CC=C5C[C@@H](O[C@@H]6O[C@H](CO)[C@@H](O[C@@H]7O[C@@H](C)[C@H](O)[C@@H](O)[C@@H]7O)[C@H](O)[C@@H]6O[C@@H]6O[C@@H](C)[C@H](O)[C@@H](O)[C@@H]6O)CC[C@]5(C)[C@@H]4CC[C@]3(C)[C@@H]1[C@H]2C`, for which the activation is 15.2%.
